Consider eight molecules from PubChem BioAssay (EPA / NIEHS).

Test [1] can be described thus: APR_HepG2_CellCycleArrest_1hr: Apredica 1-hour HepG2 Assay for Cell Cycle Arrest (AID 2282666). As to conditions: high-content imaging, actives raise or lower the signal. The method in brief: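 HepG2 cells exposed for 1 h to 0.39–200 uM compound (0.5% DMSO). Fixed, Hoechst-stained nuclei imaged by ArrayScan; DNA content quantified by Cell Cycle analysis; bidirectional fit against DMSO.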

The nature of test [2]: ACEA_ER_80hr: ACEA Biosciences xCELLigence Real-Time Cell Analysis on Estrogen Receptor Agonism for Proliferation (AID 2282667; active = hit-call score of the fitted dose curve at least 0.9, where 1 is the maximum). As to conditions: T47D proliferation, impedance (xCELLigence), 80 h. A digest of the protocol:
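Estrogen-driven proliferation is captured as electrode impedance in T47D cells 80 h after compound addition. Test articles ran at 8 concentrations, 1:4 dilutions from 100 uM final, in two replicate plates.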

Test [3] is described as follows: APR_HepG2_CellLoss_1hr: Apredica 1-hour HepG2 Assay for Cell Loss (AID 2282668).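 Also: curves fitted both ways against DMSO so gain or loss of cells counts.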 As to conditions: high-content imaging. A digest of the protocol: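 HepG2 cells were treated for 1 h with compound at 0.39–200 uM, in duplicate, in 0.5% DMSO. After formaldehyde fixation, Hoechst 33342-stained nuclei were imaged on an ArrayScan to count cells. Data were fitted bidirectionally versus DMSO.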

Test [4] is described as follows: APR_HepG2_MicrotubuleCSK_1hr: Apredica 1-hour HepG2 Assay for Microtubule CSK Stabilty (AID 2282669). As to conditions: HepG2 microtubule cytoskeleton imaging, actives raise or lower the signal. The method in brief:
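HepG2 cells exposed 1 h to 0.39–200 uM compound (0.5% DMSO, duplicates), then formaldehyde-fixed, permeabilized and immunostained for alpha-tubulin with Hoechst nuclei. Imaged by ArrayScan high-content analysis; bidirectional fit versus DMSO.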

Test [5] is described as follows: APR_HepG2_MitoticArrest_1hr: Apredica 1-hour HepG2 Assay for Mitotic Arrest (AID 2282672). As to conditions: high-content imaging, actives raise or lower the signal. A digest of the protocol:
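HepG2 cells exposed 1 hr to compounds at 0.39–200 uM (0.5% v/v DMSO final), then fixed in 3.7% formaldehyde and immunostained for phospho-histone H3 with Hoechst 33342. Mitotic arrest scored by automated fluorescence imaging, fitted bidirectionally versus DMSO.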

The nature of test [6]: APR_HepG2_P-H2AX_1hr: Apredica 1-hour HepG2 Assay for H2AX Phosphorylation (AID 2282673). As to conditions: high-content imaging, actives raise or lower the signal. The method in brief: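 HepG2 dosed 1 hr at 0.39-200 uM (0.5% DMSO final), duplicate. Fixed in 3.7% formaldehyde, Triton permeabilized, immunostained for phospho-histone H2A.x (1:200) with Hoechst 33342; ArrayScan 20x imaging, bidirectional fit vs DMSO.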

Test [7] is described as follows: APR_HepG2_MitoMass_1hr: Apredica 1-hour HepG2 Assay for Mitochondrial Mass (AID 2282674). As to conditions: high-content imaging, actives raise or lower the signal. The method in brief:
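HepG2 cells dosed 1 hr with 0.39-200 uM compound (0.5% DMSO), duplicate wells. Mitochondria stained with 250 nM MitoTracker Red CMXRos for 30 min before formaldehyde fixation, imaged at 20x by ArrayScan; bidirectional fit versus DMSO.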

Test [8] is described as follows: APR_HepG2_MitoMembPot_1hr: Apredica 1-hour HepG2 Assay for Mitochondrial Membrane Potential (AID 2282675). As to conditions: imaging, actives raise or lower the signal. A digest of the protocol: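 HepG2 cells dosed 1 hour with 0.39–200 uM compound in duplicate, 0.5% DMSO final. MitoTracker Red CMXRos (250 nM, 30 min) loaded before formaldehyde fixation; fluorescence quantified by high-content imaging, bidirectional fitting versus DMSO.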

The nature of test [9]: APR_HepG2_CellCycleArrest_24hr: Apredica 24-hour HepG2 Assay for Cell Cycle Arrest (AID 2282905).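 Also: cell cycle arrest scored as ratio of 2N to 4N nuclear DNA content.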 As to conditions: imaging, actives raise or lower the signal. A digest of the protocol: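 Compounds at 0.39–200 uM (0.5% DMSO) for 24 h, then fixed and Hoechst 33342 stained. Cell-cycle analysis of nuclear DNA content by high-content imaging, fitted bidirectionally versus DMSO.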

The nature of test [10]: APR_HepG2_StressKinase_1hr: Apredica 1-hour HepG2 Assay for Stress Kinase (AID 2282906). As to conditions: HepG2 stress kinase (phospho-c-Jun) imaging, actives raise or lower the signal. A digest of the protocol: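 HepG2 cells dosed 0.39-200 uM (0.5% DMSO) for 1 h, then formaldehyde-fixed. Stress kinase read by phospho-c-Jun immunofluorescence using high-content imaging; bidirectional fit vs DMSO.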

Test [11] is described as follows: APR_HepG2_NuclearSize_24hr: Apredica 24-hour HepG2 Assay for Nuclear Size (AID 2282907). As to conditions: high-content imaging, actives raise or lower the signal. A digest of the protocol:
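HepG2 cells exposed 24 h to compounds at 0.39–200 uM (0.5% DMSO), fixed, Hoechst 33342 stained and imaged at 20x; nuclear diameter measured by automated image analysis, fitted bidirectionally against DMSO controls.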

A short description of test [12]: APR_HepG2_CellLoss_24hr: Apredica 24-hour HepG2 Assay for Cell Loss (AID 2282908). As to conditions: high-content imaging. The method in brief: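 HepG2 cells exposed 24 hr to 0.39–200 uM compound in duplicate at 0.5% v/v final DMSO. Cells fixed in 3.7% formaldehyde and Hoechst 33342-stained. Cell number came from nuclear imaging at 20x. Bidirectional fit versus DMSO.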

The nature of test [13]: APR_HepG2_MicrotubuleCSK_24hr: Apredica 24-hour HepG2 Assay for Microtubule CSK Stabilty (AID 2282909). As to conditions: HepG2 microtubule cytoskeleton imaging, actives raise or lower the signal. A digest of the protocol: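 HepG2 cells were treated 24 hr with compound at 0.39–200 uM in duplicate (0.5% DMSO final), then fixed and permeabilized. Alpha-tubulin immunofluorescence was imaged by high-content microscopy, with bidirectional fitting against DMSO and taxol as positive control.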

Test [14] can be described thus: APR_HepG2_MitoticArrest_24hr: Apredica 24-hour HepG2 Assay for Mitotic Arrest (AID 2282910). As to conditions: high-content imaging, actives raise or lower the signal. A digest of the protocol: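 HepG2 cells, 24 h exposure at 0.39-200 uM (10 concentrations, duplicate, 0.5% DMSO). Fixed, stained for phospho-histone H3 with Hoechst; imaged by high-content microscopy, bidirectional fit versus DMSO.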

Test [15] can be described thus: APR_HepG2_MitoMembPot_24hr: Apredica 24-hour HepG2 Assay for Mitochondrial Membrane Potential (AID 2282911). As to conditions: imaging, actives raise or lower the signal. A digest of the protocol: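 Mitochondrial dye uptake (MitoTracker Red CMXRos, 250 nM, 30 min pre-fixation) in HepG2 after 24 hr compound exposure, 0.39–200 uM; ArrayScan images at 20x, activity fitted in both directions relative to DMSO.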

The nature of test [16]: APR_HepG2_MitoMass_24hr: Apredica 24-hour HepG2 Assay for Mitochondrial Mass (AID 2282912). As to conditions: high-content imaging, actives raise or lower the signal. A digest of the protocol: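 HepG2 cells exposed 24 hr to 0.39–200 uM compound, 0.5% v/v DMSO, in duplicate. Stained before fixation with 250 nM MitoTracker Red CMXRos for 30 min, then imaged at 20x with Hoechst nuclei. Fitted in both directions against DMSO.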

The nature of test [17]: APR_HepG2_CellCycleArrest_72hr: Apredica 72-hour HepG2 Assay for Cell Cycle Arrest (AID 2282914). As to conditions: high-content imaging, actives raise or lower the signal. The method in brief:
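Using multiplexed high-content imaging, HepG2 nuclei stained with Hoechst 33342 (2 ug/mL) were analysed for DNA content after fixation and permeabilization. Treatment lasted 72 hr across 0.39–200 uM in duplicate with final DMSO 0.5% v/v; DMSO served as negative control.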

Test [18] is described as follows: APR_HepG2_p53Act_1hr: Apredica 1-hour HepG2 Assay for p53 Activation (AID 2282671). As to conditions: high-content imaging, actives raise or lower the signal. A digest of the protocol: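 HepG2 cells treated 1 h with compound at 0.39–200 uM (10 concentrations, duplicate) in 0.5% DMSO. Formaldehyde-fixed, permeabilised cells immunostained for p53 with Hoechst 33342; high-content imaging, bidirectional fit versus DMSO.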

Test [19] in a line: APR_HepG2_p53Act_24hr: Apredica 24-hour HepG2 Assay for p53 Activation (AID 2282913).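 Also: p53 protein immunofluorescence averaged per cell in HepG2 with Hoechst nuclei.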 As to conditions: high-content imaging, actives raise or lower the signal. The method in brief: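 Following 24 hr dosing of HepG2 at 0.39–200 uM, the cells undergo formaldehyde fixation, Triton permeabilization and multiplexed antibody labeling that includes p53 (Cy5). Signal from the imaging is referenced to DMSO solvent controls.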

Test [20] can be described thus: APR_HepG2_NuclearSize_1hr: Apredica 1-hour HepG2 Assay for Nuclear Size (AID 2282670). As to conditions: high-content imaging, actives raise or lower the signal. A digest of the protocol:
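HepG2 cells dosed 1 hr with 0.39–200 uM compound (0.5% DMSO), formaldehyde-fixed, Hoechst 33342-stained and imaged at 20x; nuclear diameter from nuclear stain, fitted bidirectionally against DMSO.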

Molecules are shown by their SMILES. Records with an inconclusive call do not appear. Calls of active or inactive are those of the source. The calls were made as follows, unless noted: active = hit-call score of the fitted dose curve at least 0.9, where 1 is the maximum; inactive = score below 0.9.

Broadly, the AC50 is the concentration at which the activity in the assay is half-maximal. On to `CCNC(=O)NC(=O)C(C#N)=NOC`, for which the AC50 in test [1] was 0.0391 µM (active). Moreover, the call in test [2], in [3], in test [4], in test [5], in [6] and in [7] was inactive. Also, the call in test [8], in test [9], in test [10], in [11], in test [12] and in test [13] was inactive. For the same molecule, the molecule was called inactive in [14], in test [15], in test [16] and in [17].
For the molecule `CC1(C)CON(Cc2ccccc2Cl)C1=O`, the molecule was called inactive in [1], in [2], in [3], in test [4], in [18] and in test [6]. Further, the call in test [7], in [9], in [10], in test [11], in test [12] and in test [13] was inactive. Further, the call in test [14], in [15], in test [16], in test [19] and in [17] was inactive.
Consider `CC(C)Nc1nc(Cl)nc(NC(C)C)n1`, for which the result in [1], in test [2], in [3], in test [4], in test [20] and in test [18] was inactive. For the same molecule, the molecule was called inactive in [5], in test [6], in test [7], in test [9], in test [10] and in [11]. The result in [12], in test [13], in [14], in test [16], in test [19] and in test [17] was inactive. For the same molecule, in test [15], the AC50 was 110 µM (active).
With `COP(=O)(OC)O/C(C)=C/C(=O)N(C)C`, the molecule was called inactive in test [1], in [2], in test [3], in [4], in test [18] and in test [5]. Also, the call in [6], in test [7], in test [8], in [9], in [10] and in [11] was inactive. Besides, the result in [12], in [13], in [14], in test [15], in test [16] and in [19] was inactive.
For the molecule `COC(=O)c1c(C(F)F)nc(C(F)(F)F)c(C2=NCCS2)c1CC(C)C`, the call in test [1], in [2], in test [3], in test [4], in test [20] and in test [18] was inactive. Further, the outcome in test [5], in [6], in test [7], in test [8], in [9] and in test [10] was inactive. The call in test [11], in [12], in [14], in [15], in [16] and in test [19] was inactive. Besides, the call in test [17] was inactive. Also, the AC50 in test [13] was 91.6 µM (active).
Regarding `O=C(O)c1c(Cl)ccc2cc(Cl)cnc12`, the result in test [1], in test [2], in test [3], in test [4], in test [6] and in [7] was inactive. Also, the molecule was called inactive in [9], in test [10], in test [11], in test [12], in [13] and in test [14]. Further, the outcome in [15] and in test [16] was inactive.
Take `Clc1nc(Cl)nc(Nc2ccccc2Cl)n1`: the molecule was classed as inactive in [1], in test [2], in test [3], in [4], in test [18] and in test [5]. Besides, the call in test [6], in test [7], in test [8], in [9], in [10] and in test [11] was inactive. The molecule was classed as inactive in test [12], in test [13], in [14], in [15], in test [16] and in [19].
Take `CCOP(=O)(OCC)Oc1nc(Cl)c(Cl)cc1Cl`: the molecule was classed as inactive in test [1], in test [2], in test [3], in [4], in [18] and in test [5]. The molecule was called inactive in test [6], in test [7], in [8], in test [9], in [10] and in test [11]. The molecule was classed as inactive in [12], in test [13], in test [14], in test [15], in test [16] and in test [19]. Further, the molecule was classed as inactive in [17].
